# Reference: publication PMC4336329 (PLoS ONE, 2015)
# In all, about 310,000 compounds went through this assay and about 14,000 (4.5%) showed an effect of 50% or more. Effects have a minus sign here. Only a selection was taken, and strong results are over-represented in it overall.
# Molecular target: human ether-à-go-go-related gene (hERG) potassium channel (human, UniProt Q12809)
# Test: primary screen, population patch clamp on CHO cells stably expressing hERG; higher = less effect of the substance
# Experimental: Briefly, Chinese hamster ovary (CHO) cells stably expressing the hERG channel were dislodged from tissue culture flasks and dispensed into PPC plates. […] During the recording, background leak currents were estimated by a 100 ms step to -80 mV from an initial holding potential of -70 mV and subtracted from the subsequent current measurement. The campaign was conducted in two phases using slight differences in recording protocol. In the first phase, the initial voltage pulse used a 100 ms step to -30 mV from a holding potential of -70 mV, a 2 s conditioning step to +25 mV, and a 2 s test step to -30 mV. During the second phase of the screen, the potential during the conditioning step was raised to +45 mV. In both phases of the campaign, a secondary voltage pulse was applied using the same parameters as the second phase initial pulse. The initial and secondary pulses were applied in the absence of compound, and upon application of 1 μM and 10 μM test concentrations. […]
# 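Also: peak tail current of the secondary pulse compared with the same well before compound.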
# human ether-à-go-go-related gene (hERG) potassium channel, sequence (Q12809 whole entry, looked up): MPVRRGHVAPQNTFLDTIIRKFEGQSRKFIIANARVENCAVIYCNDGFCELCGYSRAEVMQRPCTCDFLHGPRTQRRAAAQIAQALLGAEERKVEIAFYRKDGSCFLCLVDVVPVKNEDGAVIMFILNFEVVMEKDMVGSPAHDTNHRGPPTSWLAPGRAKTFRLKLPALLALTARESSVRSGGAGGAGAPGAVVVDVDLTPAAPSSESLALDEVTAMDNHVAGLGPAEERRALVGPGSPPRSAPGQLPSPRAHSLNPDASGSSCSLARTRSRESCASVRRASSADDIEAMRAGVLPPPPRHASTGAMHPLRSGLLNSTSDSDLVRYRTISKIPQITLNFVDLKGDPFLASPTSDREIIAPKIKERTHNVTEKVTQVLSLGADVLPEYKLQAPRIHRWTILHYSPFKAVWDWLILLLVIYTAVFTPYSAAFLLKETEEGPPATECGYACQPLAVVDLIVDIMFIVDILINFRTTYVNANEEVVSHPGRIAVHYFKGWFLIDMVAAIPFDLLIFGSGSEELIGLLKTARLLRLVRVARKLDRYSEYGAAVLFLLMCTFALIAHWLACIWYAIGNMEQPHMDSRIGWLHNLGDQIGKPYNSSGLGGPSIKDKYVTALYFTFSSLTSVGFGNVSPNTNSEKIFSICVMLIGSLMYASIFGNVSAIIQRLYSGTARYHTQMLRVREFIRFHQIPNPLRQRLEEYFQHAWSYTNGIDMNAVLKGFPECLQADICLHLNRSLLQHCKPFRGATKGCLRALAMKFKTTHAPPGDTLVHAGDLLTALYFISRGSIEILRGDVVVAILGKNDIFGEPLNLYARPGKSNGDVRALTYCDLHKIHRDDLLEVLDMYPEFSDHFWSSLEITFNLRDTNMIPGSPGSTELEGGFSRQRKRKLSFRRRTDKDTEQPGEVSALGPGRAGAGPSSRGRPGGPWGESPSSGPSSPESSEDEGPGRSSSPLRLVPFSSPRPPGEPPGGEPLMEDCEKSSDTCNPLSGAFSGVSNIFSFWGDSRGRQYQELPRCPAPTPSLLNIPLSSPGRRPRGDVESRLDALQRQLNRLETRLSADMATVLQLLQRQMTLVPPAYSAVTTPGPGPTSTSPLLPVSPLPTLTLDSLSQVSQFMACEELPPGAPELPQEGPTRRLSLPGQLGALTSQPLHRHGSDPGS
row,Compound,"hERG current change (%, negative = inhibition) at 10uM [%]"
1,CC(c1ccccc1)N1CC(C(=O)N2CCN(c3ccc(F)cc3)CC2)CC1=O (stereo not shown),-65.3
2,O=C(Nc1ccc2c(c1)OCO2)N1CCN(C/C=C/c2ccccc2)CC1,-15.4
3,CCCc1cnc(N2CCN(C(=O)c3ccc(F)cc3)CC2)nc1,-43.1
4,C=CCn1c(COc2ccc(OC)cc2)nc2ccccc21,-79.8
5,CCCNC(=O)Nc1ccccc1C(=O)Nc1ccc(OC)cc1,2.77
6,C=CCn1c(SCC(=O)O)nc2sc(CC)cc2c1=O,13.8
7,CC(C)c1ccc(NC(=S)NCCc2c[nH]c3ccccc23)cc1,10.8
8,Cc1nc2ccc([N+](=O)[O-])cc2c(=O)n1Cc1ccc(Br)cc1,7.76
9,COC(=O)C1CCN(C(=O)c2cc3ccccc3oc2=O)CC1,-7.44
10,Cc1ccc(C(c2nnnn2Cc2cccs2)N2CCN(C(=O)c3ccco3)CC2)cc1 (stereo not shown),-62.5
11,COc1ccc(OC)c(CN2CCC(C(=O)N(C)CCc3ccc(OC)c(OC)c3)CC2)c1.O=C(O)C(=O)O,-11.5
12,CCCCCCCCN[C@H](C)[C@@H](O)c1ccc(SC(C)C)cc1,-67.4
13,COc1ccc(N2CCN(CCCNC(=O)c3ccc(CS(=O)(=O)c4ccc(OC)cc4)o3)CC2)cc1,-68.9
14,CCOC(=O)c1ccc2c(c1)nc(COc1ccc3ccccc3c1)n2CC,3.73
15,COc1cccc(-c2ccc(NC(=O)C3CCCN(Cc4cnc(C)n4C)C3)cc2)c1 (stereo not shown),-74.3
16,COc1cc(CN2CCC(Cc3ccccc3)CC2)cc(OC)c1OC.O=C(O)C(=O)O,-52.8
17,O=C(CN1CCCCCCC1)Nc1cc(Cl)cc(Cl)c1,1.75
18,O=C(c1cc(-c2ccco2)nc2ccccc12)N1CCN(c2ccc(F)cc2)CC1,-28.8
19,CCCc1[nH]n(-c2ccc([N+](=O)[O-])cc2)c(=O)c1C=NCCc1c[nH]c2ccccc12,8.42
20,CC(C)n1cc(CN2CCC(C(=O)Nc3cccc(-c4cscn4)c3)CC2)cn1,-32.8
21,COc1ccc(C2SCC(=O)N2CCc2ccc(OC)c(OC)c2)cc1 (stereo not shown),-31.3
22,COc1ccc(CC(=O)NNC(=O)c2ccncc2)cc1,29.1

row,Compound,"hERG current change (%, negative = inhibition) at 10uM [%]"
1,COc1ccc(-n2cc3ccc([N+](=O)[O-])cc3n2)cc1,7.2
2,O=C1C=C(Nc2ccc(Cl)cc2)CC(c2ccc(Cl)cc2)C1 (stereo not shown),-2.27
3,Cc1cccc(Nc2ccc(NCc3ccccc3)nn2)c1,-51.8
4,O=C1CC(N(O)c2ccccc2)C(=O)N1c1cc(Cl)cc(Cl)c1 (stereo not shown),16.2
5,CCOc1ccc(CCNC(=O)c2ccc(Cl)c(S(=O)(=O)N3CCOCC3)c2)cc1OCC,-20.4
6,COc1ccc(-c2nc(CS(=O)CC(=O)NC3CCC(C)CC3)c(C)o2)cc1OC (stereo not shown),-34.6
7,CCOc1ccc(C(=O)Nc2ccccc2C(=O)O)cc1,8.2
8,CCN(CC)CCOCCOc1ccc(Cl)c2ccccc12,-68
9,Cc1nc2ccc(S(=O)(=O)N(C)CC(=O)N3CCc4ccccc4C3)cc2s1,-53.2
10,CCOC(=O)C1CCCN(C(=O)/C=C/c2ccccc2[N+](=O)[O-])C1 (stereo not shown),-12.6
11,CCOC(=O)c1c(NC(=O)CSc2nnc(Cc3ccccc3)o2)sc(C)c1C,13.8
12,COc1cc(NC(=O)c2cnc(N)s2)cc(C(=O)Nc2cccc(C(F)(F)F)c2)c1,-26
13,O=C(COC(=O)c1ccc(F)cc1F)NCCC1=CCCCC1,10.6
14,O=C(NC(=S)NCc1cccnc1)c1cc2ccccc2o1,8.71
15,CC1(c2ccccc2)NC(=O)N(CC(=O)Nc2cc3c(cc2Br)OCCO3)C1=O (stereo not shown),-8.6
16,COc1ccc(CN2CCC(n3nccc3NC(=O)C3CC3)CC2)c(Cl)c1OC,-39.2
17,CN(Cc1ccc(OC(F)F)cc1)C(=O)c1ccc2c(=O)n3c(nc2c1)CCC3,-33.3
18,CN(C)c1cccc(N=C2C=C(N3CCOCC3)CC(C)(C)C2)c1,-60.5
19,CC1CC(C)CN(CCOCCSc2ccccc2)C1.O=C(O)C(=O)O (stereo not shown),-45.1
20,CC(C)(C)OC(=O)NC(Cc1ccccc1)C(=O)O (stereo not shown),-50.5
21,O=C(NCCN1CCN(c2ccccc2)CC1)Nc1ccc(Cl)cc1,-45.5
22,CCn1ncc(-c2ccnc3cc(C(=O)O)nn23)c1C,12.6

row,Compound,"hERG current change (%, negative = inhibition) at 10uM [%]"
1,CC(=O)c1ccc(-n2c(CCC(=O)O)ccc2-c2cccs2)cc1,-0.766
2,CCOC(=O)c1sc(NC(=O)CSc2nnc(Cc3ccccc3)o2)c(C(=O)OCC)c1C,9.46
3,C#CCOCCOCCOCCNc1nc(N2CCN(C(=O)CCCCCCCCCCNC(=O)[C@H](CO)n3cc(CCCSC)nn3)CC2)nc(N2CCN(C(=O)CCCCCCCCCCNC(=O)[C@H](CO)n3cc(CCCSC)nn3)CC2)n1,4.57
4,Cc1cccc(C)c1NC(=O)CCc1nnc2ccc(N3CCCC3)nn12,10.3
5,COc1ccc(/C=N/NC(=O)c2cccc([N+](=O)[O-])c2)cc1OC,5.28
6,CCOC(=O)[C@@H](CCc1ccccc1)N[C@H](C)C(=O)N1[C@H](C(=O)O)C[C@@H]2CCC[C@@H]21,15.9
7,C=CCN1C(=O)NC(=O)/C(=C/c2ccoc2)C1=O,20.5
8,Cc1ccc(NC(=O)c2cc(S(=O)(=O)N3CCOCC3)cs2)cc1,-8.31
9,COc1ccc(CC(=O)N2CCC(n3nccc3NC(=O)C3CC3)CC2)cc1,13.7
10,O=C(N/N=C\c1cn(-c2ccccc2)nc1-c1ccccc1)c1ccc2c(c1)OCO2,11.3
11,O=C(NCCCN1CCOCC1)c1cc2c([nH]c3ccccc32)c(-c2cccc(Br)c2)n1,-40.8
12,CCN(Cc1ccccc1)C(=O)CCc1nc(-c2ccc(C)cc2)no1,-12.1
13,COc1ccccc1CNC(=O)C(NC(=O)C1CCCCC1)C(C)C (stereo not shown),1.84
14,O=C(CCc1ccccc1)Nc1cc2c(cc1Cl)OCCO2,-7.19
15,CCN(CC)CCC(C)OC(c1ccccc1)c1ccccc1.O=C(O)CC(O)(CC(=O)O)C(=O)O (stereo not shown),-52.2
16,O=C(COc1ccccc1)Nc1ccc2oc(=O)ccc2c1,4.76
17,CCCCCn1c(CCCNC(=O)CC)nc2ccccc21,-65.9
18,C/C(=N\NC(=O)C1CCCN(S(=O)(=O)c2ccccc2)C1)c1ccccn1 (stereo not shown),-20.8
19,COCCNC(=O)c1cn(C)c2ccc(S(=O)(=O)N(C)C3CCCCC3)cc2c1=O,-27.7
20,CCn1ncc(CN2CCCC(CNC(=O)c3ccc(F)cc3)C2)c1C (stereo not shown),-1.04
21,Cc1cc(C)nc(N(C#N)Cc2ccccc2Cl)n1,4.48
22,CC(=O)N1CCN(c2ccc(NC(=O)c3ccc([N+](=O)[O-])cc3Cl)cc2)CC1,-8.49

row,Compound,"hERG current change (%, negative = inhibition) at 10uM [%]"
1,COc1cc(SC)ccc1C(=O)N1CCN(c2ccccc2F)CC1,-33.8
2,Cc1cc2cc(C(c3nnnn3C3CCCC3)N(Cc3cccnc3)Cc3ccco3)c(=O)[nH]c2cc1C (stereo not shown),-24.3
3,O=c1ccc2cc(S(=O)(=O)N3CCN(c4ccc(Cl)cc4)CC3)ccc2o1,-52.8
4,O=C(Cc1cccs1)NCCN1CCOCC1,3.99
5,COc1ccc(OC)c(Nc2cc(C)nc3ccccc23)c1,-57.6
6,CCCCCCn1c(CN2CCN(C(=O)OCC)CC2)nc2c1c(=O)n(C)c(=O)n2C,-53.5
7,Cc1ccc(C)c(C(=O)C(C)OC(=O)CN2C(=O)NC3(CC(C)CC(C)(C)C3)C2=O)c1 (stereo not shown),23.2
8,CCOC(=O)CC(C#N)c1cn(C)c2ccccc12 (stereo not shown),-17.8
9,COc1ccc(CNC(=O)CC23CC4CC(CC(C4)C2)C3)cc1,20.4
10,CCN1C(=O)CC(N2CCC(Cc3ccccc3)CC2)C1=O (stereo not shown),-2.52
11,CCN(CC)C(=O)c1cc2cc([N+](=O)[O-])ccc2s1,-55.5
12,COc1ccc(COc2ccc3ccc(=O)oc3c2)cc1,9.33
13,CCOC(=O)c1sc(NC(=O)c2ccc3nc[nH]c3c2)nc1C,8.25
14,CCN(CC)CCn1c(C)nc2c(sc3nc4c(cc32)COC(C)(C)C4)c1=O,-22.3
15,COc1ccc(/C(O)=C2/C(=O)C(=O)N(c3ccccn3)C2c2ccc(F)cc2)cc1 (stereo not shown),35.2
16,COc1ccc2cc(C(C)C(=O)N3CCC(C(N)=O)CC3)ccc2c1 (stereo not shown),17.1
17,O=C(c1cccs1)N1CCN(Cc2ccccc2[N+](=O)[O-])CC1,-17.7
18,CCCc1[nH]nc2c1C(c1ccc(OC)c(Cn3nnc4ccccc43)c1)C(C#N)=C(N)O2 (stereo not shown),-29.1
19,CC(=O)c1ccc(N(C(=O)c2csnn2)C(C(=O)NC2CCCC2)c2ccccc2)cc1 (stereo not shown),-54.9
20,COC(=O)c1ccc(Sc2ccccc2NS(=O)(=O)c2ccc(OC)cc2)nc1,9.67
21,Cc1csc(NC(=O)c2ccc(C)s2)n1,6.99
22,O=C(O)/C=C/c1cnc2ccccc2c1,19.1
